Compounds with a hit are over-represented: about 2.8% of the library has one in this group of screens.
IP6K1 inh: Primary qHTS assay for small molecule inhibitors of Inositol hexaphosphate kinase 1 (IP6K1) | Inositol hexakisphosphate kinase 1 (Homo sapiens), Q92551 | IP6K1 kinase, ADP-Glo luminescence, 2 h; active compounds read low | activity change, % (series mostly up to about 58 µM) | 0.81% of 140,000 active; in the data active means activity change below about -25%; further: on the % scale 0 is the no-effect control and ±100 the full control effect
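ADP-Glo luminescence measures ADP made by human IP6K1 during a 2 h RT reaction with ATP/IP6 (mix at 1.3 mM/130 uM); top library doses 57.5 and 19.1 uM final.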
KDM5B inhibitor: Primary screen for KDM5B Histone Demethylases FDH-coupled qHTS. KDM5B demethylase, FDH-coupled NADH fluorescence (FDH is formaldehyde dehydrogenase). Potency, µM (doses to about 57.7 µM), hits mostly inhibitors. 2.6% of 220,000 active. AID 1347165, 2019; further: potency means the concentration at half of the fitted maximal effect; 0% is about no effect; nearly all actives have a fitted effect of over 70% in size
Target sequence (Q9UGL1 whole entry, looked up): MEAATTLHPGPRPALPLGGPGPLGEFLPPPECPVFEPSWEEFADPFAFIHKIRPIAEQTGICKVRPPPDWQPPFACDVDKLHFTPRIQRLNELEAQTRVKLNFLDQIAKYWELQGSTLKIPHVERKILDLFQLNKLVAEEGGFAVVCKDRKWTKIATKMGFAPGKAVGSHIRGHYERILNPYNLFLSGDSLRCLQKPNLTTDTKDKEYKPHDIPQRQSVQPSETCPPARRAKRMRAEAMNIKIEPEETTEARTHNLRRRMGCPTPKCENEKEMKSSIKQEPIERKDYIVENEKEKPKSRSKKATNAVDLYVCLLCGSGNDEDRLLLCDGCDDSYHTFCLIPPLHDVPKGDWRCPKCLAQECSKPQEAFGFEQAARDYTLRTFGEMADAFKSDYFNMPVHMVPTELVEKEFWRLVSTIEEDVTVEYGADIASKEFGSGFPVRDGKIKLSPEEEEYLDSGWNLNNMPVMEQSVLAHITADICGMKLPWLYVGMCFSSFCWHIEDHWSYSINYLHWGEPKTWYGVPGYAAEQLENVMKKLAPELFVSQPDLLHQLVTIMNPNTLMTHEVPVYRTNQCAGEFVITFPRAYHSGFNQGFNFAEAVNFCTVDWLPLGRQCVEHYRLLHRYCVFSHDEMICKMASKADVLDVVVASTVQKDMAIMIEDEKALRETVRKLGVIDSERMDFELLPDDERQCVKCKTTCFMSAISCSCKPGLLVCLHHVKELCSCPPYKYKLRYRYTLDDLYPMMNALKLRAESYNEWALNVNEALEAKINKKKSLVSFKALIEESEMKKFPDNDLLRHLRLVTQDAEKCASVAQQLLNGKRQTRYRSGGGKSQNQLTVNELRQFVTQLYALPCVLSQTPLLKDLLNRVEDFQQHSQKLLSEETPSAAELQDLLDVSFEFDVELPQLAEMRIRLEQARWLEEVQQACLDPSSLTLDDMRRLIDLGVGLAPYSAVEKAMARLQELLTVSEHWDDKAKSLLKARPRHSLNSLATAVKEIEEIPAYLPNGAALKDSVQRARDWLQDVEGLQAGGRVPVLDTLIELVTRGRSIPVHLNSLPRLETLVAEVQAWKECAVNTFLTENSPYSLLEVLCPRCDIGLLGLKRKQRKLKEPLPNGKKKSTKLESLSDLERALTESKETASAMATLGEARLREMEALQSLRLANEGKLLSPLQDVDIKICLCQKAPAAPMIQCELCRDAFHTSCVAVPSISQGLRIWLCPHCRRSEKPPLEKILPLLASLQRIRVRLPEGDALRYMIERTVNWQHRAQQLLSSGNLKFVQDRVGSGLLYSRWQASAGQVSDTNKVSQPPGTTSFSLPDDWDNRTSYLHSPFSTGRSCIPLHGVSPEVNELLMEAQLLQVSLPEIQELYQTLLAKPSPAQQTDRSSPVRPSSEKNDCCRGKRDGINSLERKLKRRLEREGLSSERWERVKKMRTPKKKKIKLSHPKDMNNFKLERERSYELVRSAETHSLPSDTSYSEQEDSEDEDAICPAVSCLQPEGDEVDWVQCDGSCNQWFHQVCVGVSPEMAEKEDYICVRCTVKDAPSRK
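Here, H3K4me3 peptide (12.5 µM in substrate mix) is demethylated by KDM5BΔAP, 200 nM final, after 10 min compound exposure. Formaldehyde product is coupled through FDH (0.25 U/mL in mix) to NADH fluorescence; 30-min ΔRFU feeds dose-response curves.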
SNCA viab count: GF-AFC viability counterscreen for inhibitors of alpha-synuclein gene (SNCA) expression. 0.12% of 150,000 active. Potency, µM (highest dose often 57.1 µM), for inactives: top-dose activity change, negative = cytotoxicity, usual class: cytotoxic. HEK-293-SNCA-luc viability, GF-AFC fluorescence, 24 h;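 further: potency means the concentration at half of the fitted maximal effect; 0% = DMSO-treated cells and -100% = medium-only wells without cells; nearly all actives have a fitted effect of over 30% in size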
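Cytotoxicity counterscreen: after 24 h compound treatment of genome-edited SNCA-luciferase HEK-293 cells, live-cell protease substrate GF-AFC read by fluorescence after 30 min; activity scaled between DMSO (0%) and medium-only (-100%), curves Hill-fitted.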
SNCA expr inh: Primary qHTS assay for inhibitors of alpha-synuclein gene (SNCA) expression; HEK-293 SNCA-luciferase knock-in, luminescence, 24 h; Potency, µM (highest dose often 57.2 µM), for the others: at the top dose activity change, negative = inhibition, hits mostly inhibitors; 0.17% of 140,000 active;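 further: potency means the concentration at half of the fitted maximal effect; plate controls were DMSO cells for no effect and cell-free wells for full effect; nearly all actives have a fitted effect of over 45% in size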
* hit, by the source's call; i = inactive; u = inconclusive; x = no result shown; [ ] = remark or other dose. Unless noted, the call rests on the fitted dose curve; in most records, active means well fitted curve in the direction sought with a large enough effect; inconclusive means small, poorly fitted or top-dose-only effect, or another doubt; inactive means no such curve, though single readings can be large; an effect the other way counts as inactive or inconclusive.

SMILES	IP6K1 inh	KDM5B inhibitor	SNCA viab count	SNCA expr inh
Cc1cn2nc(C(=O)NCc3cccc(Cl)c3)cc2c(N2CCSCC2)n1	-12.2	14.1µM*	5.6%	-16.0%
CC1(COc2ccccc2)COc2ccc(C(=O)NCc3cccnc3)cc2N1 (centres undefined)	-1.1	35.5µM*	3.8%[87.6 µM]	-6.3%[87.6 µM]
CNC(=O)c1cc(-c2ccncc2)cc2c1OCCN2Cc1cccnc1	-17.3	i	-7.1%[87.6 µM]	-9.5%[87.6 µM]
O=C(NCCCc1ccccc1)c1ccc2nc(-c3ccncc3)oc2c1	-12.0	x	0.0%[87.6 µM]	-3.8%[87.6 µM]
CCCCNC(=O)Cc1csc2nc(C)c(-c3cc(C)n(-c4cc(Cl)ccc4C)n3)c(=O)n12	-3.6	25.1µM*	5.9%	5.1%
Cc1ccccc1-c1ncc2c(n1)OCCN(c1ccccc1)C2=O	-18.2	i	-3.3%[87.6 µM]	9.8%[87.6 µM]
O=C(Nc1ccccc1Cl)N1CCCC2(C1)Nc1cccnc1NC2=NC1CCCC1 (centres undefined)	1.3	28.2µM*	u	-25.4%
CC(C)CNC(=O)c1cc(-c2ccc(F)cc2)nc2c1cnn2C	9.4	x	-7.2%[87.6 µM]	13.1%[87.6 µM]
O=[S+]([O-])(NC1CCN(c2ccc3nnc(-c4ccccc4)n3n2)CC1)c1ccccc1	-20.1	x	x	x
O=C(C[C@@H]1CCNC[C@@H]1Cc1cc(-c2ccccc2)on1)NCc1ccccc1	14.9	i	7.1%[87.6 µM]	4.5%[87.6 µM]
Cc1cc(C)n(CC(=O)N[C@@H]2CN(c3ncccn3)C[C@H]2CN(C)C)n1	24.2	28.2µM*	10.9%	1.6%
O=C1Nc2ccc(-c3cccs3)cc2C(=O)N2CC[C@H](NS(=O)(=O)c3ccc(Cl)cc3)C[C@@H]12	-4.7	31.6µM*	-0.7%	-10.3%
c1ccc(-c2noc(-c3ccn4c(CN5CCCCCC5)nnc4c3)n2)cc1	14.8	u	-19.8%	35.8%
COc1ccc(-c2cc(-c3ccccc3)nc3c(C)noc23)cc1OC	23.9	25.1µM*	5.8%[87.6 µM]	9.0%[87.6 µM]
Cc1ccc(CNC(=O)c2c(C)noc2-c2ccc3c(c2)OCO3)o1	-10.7	25.1µM*	5.8%	-15.7%
COC(=O)[C@@H]1Cc2c([nH]c3ccccc23)[C@H]2C[C@H](NC[C@H]3CCCO3)C[C@@H](c3ccccc3F)N21	8.9	28.2µM*	-13.6%	-12.0%
CCCCCOc1ccccc1C(=O)NCCCCCC(=O)O	x	i	x	x
Cc1ccnc(N2CCC(O)(c3ccc(F)cc3)CC2)n1	-4.6	28.2µM*	-17.1%	6.6%
C/C1=C/CCC2=CC(OC2=O)C(C)(C)/C=C/C1=O (centres undefined)	3.8	x	7.52µM*	x
CCCCNC(=O)Cc1csc2nc(C)c(-c3cc(C)n(-c4cccc(Cl)c4)n3)c(=O)n12	23.0	u	-3.6%	-13.8%
Cc1noc([C@@H]2CN(C(=O)CCc3c[nH]c4ccccc34)C[C@H]2CO)n1	-9.1	i	-1.2%	-10.7%
O=C(Nc1cccc(F)c1)C1CCCN(Cc2cccc(-c3cccs3)c2)C1 (centres undefined)	3.7	x	x	x
CCn1ccc(C(=O)N2CCC3(CC2)c2[nH]c4ccc(OC)cc4c2CCN3C)n1	3.6	22.4µM*	1.2%[12.5 µM]	20.6%
Cc1ccc(F)c(NC(=O)c2cc3c(N4CCSCC4)nc(C)cn3n2)c1	-10.2	31.6µM*	-1.1%	50.2%
O=C(NCc1ccc(F)cc1)c1cc(Br)cn2ccnc12	9.7	31.6µM*	4.8%	93.7%
COc1ccc(C(=O)NC2CCN(c3nc4ncccc4o3)CC2)cc1	-9.9	22.4µM*	u	-9.8%
CCn1c(SCC(=O)c2ccc(C#N)cc2)nnc1-c1ccccc1	x	i	x	x
CCC(Sc1nc2nccnc2c(=O)n1Cc1ccccc1Cl)C(=O)NC1CCCCC1 (centres undefined)	28.9	i	u	3.55µM*
Cc1noc(C)c1-c1cnc(Nc2cc(F)cc(N3CCOCC3)c2)c2c1CCO2	-10.4	u	-1.2%[87.6 µM]	71.4%[87.6 µM]

Source: PubChem (National Center for Advancing Translational Sciences (NCATS))
